# Measured values reported in PubChem BioAssay AID1159580 (chemical genetic matrix, 2015).
# Several values for one entry are separate records, joined by “and”; a condition that tells them apart may be missing. Equal values may be shown once. Among all 5,500 compounds or so, about 2,000 (36%) were called active. Not shown: some 18% with an inconclusive outcome. This is one part of the list. Values without a mark were called inactive. Rule as the data show it: active = normalized growth mostly below about 0.91 (no sharp cut-off); inconclusive = no clear call, values can overlap the other calls; inactive = mostly above about 0.92.
# Experiment: chemical genetic growth profiling, strain panel (AID 1159580);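 also: tested at 20 µM; growth read once vehicle control cultures reached saturation at 30 °C; 1 = growth at the plate median or of vehicle wells; lower values mean less growth of the strain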
# Conditions: S. cerevisiae deletion strains, growth OD
compound,measurement,setting,value
Cc1c(Cl)cccc1Nc1ccccc1C(=O)O,normalized growth,"locus YAL021C, strain ccr4, stronger effect = lower value",0.863 (active)
same,normalized growth,"locus YAL026C, strain drs2, stronger effect = lower value",0.805 (active)
same,normalized growth,"locus YAL030W, strain snc1, stronger effect = lower value",0.842 (active)
same,normalized growth,"locus YBL061C, strain skt5, stronger effect = lower value",0.81 (active)
same,normalized growth,"locus YBR009C, strain hhf1, stronger effect = lower value",0.82 (active)
same,normalized growth,"locus YBR021W, strain FUR4, stronger effect = lower value",0.74 (active)
same,normalized growth,"locus YBR023C, strain chs3, stronger effect = lower value",0.801 (active)
same,normalized growth,"locus YBR171W, strain sec66, stronger effect = lower value",0.729 (active)
same,normalized growth,"locus YBR229C, strain ROT2, stronger effect = lower value",0.848 (active)
same,normalized growth,"locus YBR231C, strain swc5, stronger effect = lower value",0.825 (active)
same,normalized growth,"locus YBR279W, strain paf1, stronger effect = lower value",0.839 (active)
same,normalized growth,"locus YCL011C, strain gbp2, stronger effect = lower value",0.83 (active)
same,normalized growth,"locus YCL016C, strain dcc1, stronger effect = lower value",0.827 (active)
same,normalized growth,"locus YCL029C, strain bik1, stronger effect = lower value",0.812 (active)
same,normalized growth,"locus YCL061C, strain MRC1, stronger effect = lower value",0.842 (active)
same,normalized growth,"locus YCL069W, strain vba3, stronger effect = lower value",0.815 (active)
same,normalized growth,"locus YCR088W, strain abp1, stronger effect = lower value",0.812 (active)
same,normalized growth,"locus YDL005C, strain med2, stronger effect = lower value",0.865 (active)
same,normalized growth,"locus YDL035C, strain GPR1, stronger effect = lower value",0.848 (active)
same,normalized growth,"locus YDL040C, strain nat1, stronger effect = lower value",0.83 (active)
same,normalized growth,"locus YDL074C, strain BRE1, stronger effect = lower value",0.75 (active)
same,normalized growth,"locus YDL101C, strain DUN1, stronger effect = lower value",0.929
same,normalized growth,"locus YDL134C, strain PPH21, stronger effect = lower value",0.817 (active)
same,normalized growth,"locus YDL185W, strain tfp1, stronger effect = lower value",0.956
same,normalized growth,"locus YDL192W, strain arf1, stronger effect = lower value",0.796 (active)
same,normalized growth,"locus YDR001C, strain nth1, stronger effect = lower value",0.804 (active)
same,normalized growth,"locus YDR069C, strain doa4, stronger effect = lower value",0.897 (active)
same,normalized growth,"locus YDR101C, strain arx1, stronger effect = lower value",0.835 (active)
same,normalized growth,"locus YDR137W, strain rgp1, stronger effect = lower value",0.464 (active)
same,normalized growth,"locus YDR150W, strain NUM1, stronger effect = lower value",0.836 (active)
same,normalized growth,"locus YDR159W, strain sac3, stronger effect = lower value",0.615 (active)
same,normalized growth,"locus YDR162C, strain NBP2, stronger effect = lower value",0.709 (active)
same,normalized growth,"locus YDR195W, strain ref2",1.15 [resistant] (active)
same,normalized growth,"locus YDR297W, strain sur2, stronger effect = lower value",0.835 (active)
same,normalized growth,"locus YDR318W, strain mcm21, stronger effect = lower value",0.793 (active)
same,normalized growth,"locus YDR334W, strain swr1, stronger effect = lower value",0.812 (active)
same,normalized growth,"locus YDR335W, strain msn5, stronger effect = lower value",0.836 (active)
same,normalized growth,"locus YDR388W, stronger effect = lower value",0.79 (active)
same,normalized growth,"locus YDR392W, strain spt3, stronger effect = lower value",0.225 (active)
same,normalized growth,"locus YDR502C, strain sam2, stronger effect = lower value",0.802 (active)
same,normalized growth,"locus YEL003W, strain gim4, stronger effect = lower value",0.839 (active)
same,normalized growth,"locus YEL037C, strain rad23, stronger effect = lower value",0.836 (active)
same,normalized growth,"locus YEL061C, strain CIN8 (second series), stronger effect = lower value",0.819 (active)
same,normalized growth,"locus YEL061C, strain CIN8, stronger effect = lower value",0.855 (active)
same,normalized growth,"locus YER015W, strain faa2, stronger effect = lower value",0.848 (active)
same,normalized growth,"locus YER016W, strain bim1, stronger effect = lower value",0.856 (active)
same,normalized growth,"locus YER110C, stronger effect = lower value",0.769 (active)
same,normalized growth,"locus YER111C, strain swi4, stronger effect = lower value",0.831 (active)
same,normalized growth,"locus YER155C, strain BEM2 (second series), stronger effect = lower value",0.595 (active)
same,normalized growth,"locus YER155C, strain BEM2, stronger effect = lower value",0.684 (active)
same,normalized growth,"locus YER167W, strain BCK2, stronger effect = lower value",0.812 (active)
same,normalized growth,"locus YFR010W, strain ubp6, stronger effect = lower value",0.876 (active)
same,normalized growth,"locus YGL078C, strain dbp3, stronger effect = lower value",0.958
same,normalized growth,"locus YGL086W, strain mad1, stronger effect = lower value",0.815 (active)
same,normalized growth,"locus YGL167C, strain pmr1, stronger effect = lower value",0.757 (active)
same,normalized growth,"locus YGL173C, strain kem1, stronger effect = lower value",0.819 (active)
same,normalized growth,"locus YGL227W, strain vid30, stronger effect = lower value",0.808 (active)
same,normalized growth,"locus YGL240W, strain doc1, stronger effect = lower value",0.791 (active)
same,normalized growth,"locus YGL248W, strain PDE1, stronger effect = lower value",0.841 (active)
same,normalized growth,"locus YGL253W, strain hxk2, stronger effect = lower value",0.706 (active)
same,normalized growth,"locus YGR078C, strain PAC10, stronger effect = lower value",0.814 (active)
same,normalized growth,"locus YGR135W, strain pre9, stronger effect = lower value",0.792 (active)
same,normalized growth,"locus YGR252W, strain gcn5, stronger effect = lower value",0.609 (active)
same,normalized growth,"locus YHR013C, strain ard1, stronger effect = lower value",0.854
same,normalized growth,"locus YHR027C, strain rpn1, stronger effect = lower value",0.843 (active)
same,normalized growth,"locus YHR030C, strain SLT2, stronger effect = lower value",0.827 (active) and 0.555 (active)
same,normalized growth,"locus YHR079C, strain IRE1 (second series), stronger effect = lower value",0.793 (active)
same,normalized growth,"locus YHR079C, strain IRE1, stronger effect = lower value",0.633 (active)
same,normalized growth,"locus YHR094C, strain hxt1, stronger effect = lower value",0.796 (active)
same,normalized growth,"locus YHR129C, strain ARP1, stronger effect = lower value",0.837 (active)
same,normalized growth,"locus YHR142W, strain chs7, stronger effect = lower value",0.586 (active)
same,normalized growth,"locus YHR200W, strain rpn10, stronger effect = lower value",0.789 (active)
same,normalized growth,"locus YIL066C, strain RNR3, stronger effect = lower value",0.839 (active)
same,normalized growth,"locus YIL073C, strain SPO22, stronger effect = lower value",0.776
same,normalized growth,"locus YIL125W, strain kgd1, stronger effect = lower value",0.966
same,normalized growth,"locus YIR030C, strain dcg1, stronger effect = lower value",0.792 (active)
same,normalized growth,"locus YJL092W, strain hpr5, stronger effect = lower value",0.814 (active)
same,normalized growth,"locus YJL095W, strain BCK1 (second series), stronger effect = lower value",0.828 (active)
same,normalized growth,"locus YJL095W, strain BCK1, stronger effect = lower value",0.594 (active) and 0.648 (active)
same,normalized growth,"locus YJL115W, strain asf1, stronger effect = lower value",0.854 (active)
same,normalized growth,"locus YJL129C, strain trk1, stronger effect = lower value",0.442 (active)
same,normalized growth,"locus YJL134W, strain LCB3, stronger effect = lower value",0.842 (active)
same,normalized growth,"locus YJL154C, strain vps35, stronger effect = lower value",0.845 (active)
same,normalized growth,"locus YJL164C, strain tpk1, stronger effect = lower value",0.803 (active)
same,normalized growth,"locus YJL166W, strain qcr8, stronger effect = lower value",0.756 (active)
same,normalized growth,"locus YJL168C, strain set2, stronger effect = lower value",0.797 (active)
same,normalized growth,"locus YJL187C, strain SWE1 (second series), stronger effect = lower value",0.851 (active)
same,normalized growth,"locus YJL187C, strain SWE1, stronger effect = lower value",0.832 (active)
same,normalized growth,"locus YJR043C, strain POL32, stronger effect = lower value",0.867
same,normalized growth,"locus YJR066W, strain TOR1, stronger effect = lower value",0.731 (active)
